The structures appear in SMILES notation. Among all 69,000 compounds or so, about 8,600 (12%) showed an effect of 50% or more. The full list was thinned out, with strong results kept by preference.

The test system of this test is Plasmodium berghei. Briefly: Screen against P. berghei liver stage (PbLuc), transformed with Luciferase, at 10uM. It is filed as functional, HepG2. The following applies: tested at 10 uM.
As to `COC(=O)CNC(=O)c1scnc1C`, the INHIBITION is recorded as 2.93%.

Turning to `Cc1c(Br)cc2c(c1C)OCC(N(C)C)C2=O` (centres undefined), the INHIBITION stood at 24.8%.

In the case of `O=C(Cc1ccc2c(c1)OCCCO2)Nc1nnn[nH]1`, the INHIBITION was found to be -5.38%.

Take `CN(C(=O)c1ccc(-n2ncc(C#N)c2N)cc1)C1CCCC1`: the INHIBITION is -8.11%.

With `Cc1cccnc1C(Cc1ccsc1)NC(=O)Cn1cccnc1=O` (centres undefined), the INHIBITION is listed as 59%.

For the molecule `CCN(CC)S(=O)(=O)N(CC)Cc1ccc2c(c1)OCCO2`, the INHIBITION is on record as -19.9%.

Consider `O=C(c1cccnc1)N1CCC(Oc2cccc(C(F)(F)F)c2)CC1`, for which the INHIBITION is 27.6%.

On to `COc1ccc(-n2ccc(C(=O)NCCN3CCC(C)CC3)n2)cc1`, for which the INHIBITION came to 38.8%.

For the molecule `Cc1cc2n(n1)[C@@H](C(F)(F)F)C[C@@H](C1CCN(C(=O)C3CC3)CC1)N2`, the INHIBITION was found to be -4.51%.

`CN(CCCc1cnn(C)c1)C(=O)C1CCCN(C2CCCC2)C1` (centres undefined): the INHIBITION is recorded as 37.6%.

With `Cc1ccc(N2CCC(c3cc(Cc4ccccc4)n[nH]3)CC2)nn1`, the INHIBITION is listed as 20.9%.

For the molecule `CCCc1n[nH]c(=O)n1[C@@H](CC)c1ccccc1`, the INHIBITION was determined as 3.38%.

Take `c1ccc(CN2CCc3c(COCc4ccncc4)cncc3C2)nc1`: the INHIBITION stood at 3.81%.

Consider `O=C(NCc1cccc(F)c1F)c1cc(CN2CCCC(O)C2)on1` (centres undefined), for which the INHIBITION is on record as 34.1%.

Consider `CC1CN(CC(=O)N2CCCC2)CCN1c1ccc2nncn2n1` (centres undefined), for which the INHIBITION worked out at 7.67%.

Take `Cc1noc(C)c1CN1CCC2(CC1)NC(=O)CC2c1cnn(C)c1` (centres undefined): the INHIBITION worked out at 12.5%.

As for `O=C(c1cnn[nH]1)N1CCCC1c1nc2cc(F)ccc2[nH]1` (centres undefined), the INHIBITION stood at 11.8%.

As for `COc1ccc(CN2CCC(c3cc(O)nc(C)n3)C2)c(F)c1` (centres undefined), the INHIBITION is given as 21.9%.

As for `CC(O)(CNc1ccc(Cl)c(C#N)n1)c1ccccc1` (centres undefined), the INHIBITION was -25%.

`COc1c(C(=O)N2CCNC(=O)C2)cnc2c1c(C)nn2C`: the INHIBITION was -25.1%.

Take `CCC[C@H]1CN(S(C)(=O)=O)C[C@@H]1NC(=O)c1ccc(COC)cc1`: the INHIBITION is 23.9%.

On to `CCn1ccnc1CN1CCN(CCOc2ccc(C#N)cc2)CC1`, for which the INHIBITION is 52.3%.

Take `Cc1nc[nH]c1C(=O)N1CCC2(CN(C)C(=O)O2)C1` (centres undefined): the INHIBITION turned out to be -11.2%.

In the case of `O=S(=O)(NCC1CCOC1)N1CCc2ccccc2C1` (centres undefined), the INHIBITION was 27.5%.

For `CCOc1ccc2[nH]c(=O)c(CN3CCC(n4cnnc4)CC3)cc2c1`, the INHIBITION is recorded as 43.4%.

`CC(C)Oc1ncc(C(=O)N2CCC(NC(=O)C3CC3)CC2)cc1Cl`: the INHIBITION amounted to -13.2%.

Turning to `O=C(c1ccc(Cl)o1)N1CCCC(c2cc(C(F)(F)F)[nH]n2)C1` (centres undefined), the INHIBITION worked out at 63.4%.

For the molecule `Cc1noc(C)c1CN1C[C@@H]2COC[C@@H](C(=O)N3CCCCO3)[C@@H]2C1`, the INHIBITION was 39.2%.

Regarding `CN1CCCNC(=O)C12CCN(C(=O)c1ccc3[nH]cnc3c1)CC2`, the INHIBITION is given as 20.2%.

As for `Cc1ncc2c(n1)CN(C=C1NN=C(c3occc3C)O1)CC2`, the INHIBITION is on record as 47.6%.

With `Fc1cnc(N2CCO[C@H]3CN(CC4CCOC4)C[C@H]32)nc1` (some centres undefined), the INHIBITION amounted to 43.1%.

Take `CN(C)c1ccc(C(O)CNC(=O)NCCCc2ccccc2)cc1` (centres undefined): the INHIBITION was determined as 5.91%.

Consider `Clc1ccc(C2(CNC3=NCCN3)CC2)cc1`, for which the INHIBITION was found to be 56.6%.

`O=C(COCCOc1ccccc1)N1CCCC(n2ccnc2)C1` (centres undefined): the INHIBITION is 15.6%.

As for `Cc1cccn2c(CNC(C)CCn3cccn3)cnc12` (centres undefined), the INHIBITION amounted to 32.3%.

As to `Cc1n[nH]c(C)c1C1COCCN1C(=O)c1n[nH]c2ccccc12` (centres undefined), the INHIBITION is recorded as -2.25%.

In the case of `CCn1cnnc1CNc1nc(C)nc2scc(CC(C)C)c12`, the INHIBITION is 44.3%.

Turning to `CCc1cc(CNC(=O)c2cc(NC(=O)C(C)C)ccc2Cl)[nH]n1`, the INHIBITION amounted to 21.2%.

With `COc1cccc2c1OCC(Cc1cnc(N)c(C)c1)C2` (centres undefined), the INHIBITION came to 14.5%.

For `CCN(Cc1ccc(O)c(C(=O)O)c1)CC1CCCO1` (centres undefined), the INHIBITION is 42.3%.

Turning to `Cc1ccc(CN2CCc3c(CN4CCCC4)n[nH]c3C2)s1`, the INHIBITION turned out to be 26.5%.

For `Cc1c[nH]c(CN2CCOC(c3ccc(Cl)c(Cl)c3)C2)c(C)c1=O` (centres undefined), the INHIBITION turned out to be 19.8%.

On to `CO[C@H]1CCN(c2nnc(C)s2)C[C@@H]1Cc1cccc(C)c1`, for which the INHIBITION is on record as 24.9%.

In the case of `CNC(=O)COC1COC2(CCN(Cc3ccncc3F)CC2)C1` (centres undefined), the INHIBITION came out at 59.3%.

For the molecule `Cc1c(CCC(=O)N2CCCC2c2ccnc(N(C)C)c2)cnn1C` (centres undefined), the INHIBITION was 23%.

Turning to `CCOCCCNC(=O)NCc1c(C)nn(C)c1C`, the INHIBITION is on record as 52.5%.

Turning to `CC(c1nc(C2CC2)no1)N(C)Cc1cccc(F)c1` (centres undefined), the INHIBITION is 53.4%.

Take `CC(C)n1ccnc1Cn1ccc2ncccc2c1=O`: the INHIBITION is listed as -9.91%.

As for `COc1ccc(-n2ncc(C(C)NC3CCSCC3)c2C)cc1` (centres undefined), the INHIBITION came to 53.8%.

On to `CC(C)c1ccc(NC2CCCN(Cc3ccncc3)C2)cc1` (centres undefined), for which the INHIBITION came to 70.3%.

Consider `O=C(Cc1ccccc1O)NC1CCCN(c2ccccc2F)C1=O` (centres undefined), for which the INHIBITION amounted to 26.4%.

With `CC(C)n1c(=O)c2sccc2n(CC(=O)Nc2cccc(Cl)c2)c1=O`, the INHIBITION came out at 19.3%.

As for `CCOc1ccc(OCCN2CCC(N3CCNC3=O)CC2)cc1`, the INHIBITION amounted to 81.8%.

Regarding `CC(=O)N1CCC(c2cnc(NC3CCOCC3)cn2)CC1`, the INHIBITION is listed as -20.6%.
